A selection: hits, their analogues and other compounds. The true share with any hit is near 4.1%.
ALR inh: blocks human ALR sulfhydryl oxidase activity | purified ALR, DTT oxidation, H2O2 HRP-luminol luminescence | P55789 | inhibition, % (concentration not given with the values) | actives 3.8% (n = 290,000) | AID 485317;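 active = mean replicate inhibition above about 79%, with every replicate also reaching it, limit read from the data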
Target sequence (P55789 whole entry, looked up): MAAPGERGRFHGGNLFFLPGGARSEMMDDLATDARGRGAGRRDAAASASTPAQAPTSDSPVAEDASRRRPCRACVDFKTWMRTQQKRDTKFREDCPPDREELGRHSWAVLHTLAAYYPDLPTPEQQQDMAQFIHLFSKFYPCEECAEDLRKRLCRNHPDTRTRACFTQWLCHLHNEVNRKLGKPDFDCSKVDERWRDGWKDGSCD
HIV Env fusion: blocks HIV Env-driven cell-cell fusion; HeLa-JRFL Env/CEM21 cell fusion, luciferase; inhibition, % at 12.3 µM; actives 1.1% (n = 360,000); AID 651610;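 active = mean replicate inhibition score of at least 50 and every replicate individually at or above 50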
PglD inh: PglD (C. jejuni) enzyme inhibition | inhibition, % at 12.5 µM | AID 602405 | actives 0.098% (n = 360,000) | purified PglD enzyme, DTNB colorimetric CoA detection; in the data active = inhibition above about 16%, passing the limit was not always enough
F508del corr: CFTR F508del correction in bronchial cells. activity (quench increase), % at 7.58 µM. CFBE cells, YFP halide quenching; stimulated with forskolin plus potentiator P3; % fluorescence drop versus neutral controls. actives 0.36% (n = 350,000);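 active = mean added fluorescence quench of at least 8% versus neutral control, with both replicates also reaching 8%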;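 note: cells transiently co-express mutant CFTR-F508del with the halide-sensitive YFP; corrector assay measuring rescue of mutant channel to the surface after 24 h compound exposure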
NSD2 HMT inh: inhibitors of human histone methyltransferase NSD2. O96028. NSD2 peptide methylation, AlphaScreen, 120 min. inhibition, % at 12.5 µM. actives 0.54% (n = 310,000). AID 743445; in the data active = inhibition above about 50%
Casp6 inh: caspase-6 (human) enzyme inhibition; P55212; purified caspase-6, Z-VEID-R110 cleavage fluorescence; inhibition, % at 12.5 µM; actives 0.53% (n = 350,000); AID 686996;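 active = mean inhibition across replicates at least about 35%, with every replicate also reaching that limit, limit read from the data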
Target sequence (P55212 24-179 limits assumed): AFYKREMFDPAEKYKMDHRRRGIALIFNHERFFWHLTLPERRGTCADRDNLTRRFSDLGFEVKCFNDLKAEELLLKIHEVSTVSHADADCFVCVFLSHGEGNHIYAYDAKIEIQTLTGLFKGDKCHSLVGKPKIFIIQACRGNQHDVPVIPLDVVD
Target sequence (P55212 194-293 limits assumed): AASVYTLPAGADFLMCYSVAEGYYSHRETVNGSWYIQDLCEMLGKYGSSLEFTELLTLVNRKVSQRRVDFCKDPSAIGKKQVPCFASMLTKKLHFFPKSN
Hits are given with their value; [ ] = dose if it differs, or a comment.

For CN(C)c1ccc(-c2nc3ccccc3n2C)cc1 the results were ALR inh 91, PglD inh inactive and NSD2 HMT inh inactive.
Screening O=C(CSc1nnc(CNC(=O)c2cccs2)o1)Nc1cccc(Cl)c1 returned ALR inh 98, HIV Env fusion inactive, PglD inh inactive, F508del corr inactive, NSD2 HMT inh inactive and Casp6 inh inactive.
Screening COc1ccc2c3c([nH]c2c1)[C@H](CO)N(Cc1cccc(F)c1)CC31CN(CC2CC2)C1 returned F508del corr inactive and Casp6 inh inactive.
`CCOC(=O)N1C/C(=C\c2ccccc2)C(=O)/C(=C/c2ccccc2)C1` gave HIV Env fusion inactive, PglD inh inactive, F508del corr inactive, NSD2 HMT inh inactive and Casp6 inh inactive.
For COc1ccccc1S(=O)(=O)N[C@H]1CC[C@@H](CCNC(=O)C2CCC2)O[C@@H]1CO the results were HIV Env fusion inactive, PglD inh inactive, F508del corr inactive and Casp6 inh inactive.
`CC=Cc1ccc2n(c1=O)C[C@H]1[C@H](CO)[C@@H](C(=O)NCC3CC3)[C@@H]2N1Cc1ccccc1OC` (mixture of isomers) gave HIV Env fusion inactive, PglD inh inactive and Casp6 inh inactive.
C[C@@H]1CN([C@H](C)CO)C(=O)c2cc(-c3ccncc3)cnc2O[C@@H]1CN(C)C(=O)c1ccc(F)cc1 was read as HIV Env fusion inactive, PglD inh inactive, F508del corr inactive and Casp6 inh inactive.
CC(=C/c1ccccc1)/C=N/n1c(C)n[nH]c1=S was read as ALR inh inactive, HIV Env fusion 59.2, PglD inh inactive, F508del corr inactive, NSD2 HMT inh inactive and Casp6 inh inactive.
COc1cc(/C=C/C(=O)OCC(=O)Nc2c(C)n(C)n(-c3ccccc3)c2=O)ccc1O was read as ALR inh 99, HIV Env fusion inactive, PglD inh inactive, F508del corr inactive, NSD2 HMT inh inactive and Casp6 inh inactive.
Screening CC1(C(=O)Nc2ccc(Cl)c(Cl)c2)CCN1Cc1ccccc1OC(F)F (stereo unspecified) returned HIV Env fusion inactive, PglD inh inactive, F508del corr inactive, NSD2 HMT inh inactive and Casp6 inh inactive.
Screening COc1ccc(-c2c(C)nn(Cc3ccccc3)c2N)cc1 returned ALR inh 97, HIV Env fusion inactive, PglD inh inactive and NSD2 HMT inh inactive.
Screening O=C(O)c1ccc(-n2c(O)c(C=C3N=c4ccccc4=N3)sc2=S)cc1 returned ALR inh 99, HIV Env fusion inactive, PglD inh inactive, F508del corr inactive, NSD2 HMT inh inactive and Casp6 inh inactive.
Screening COc1cccc(S(=O)(=O)Nc2ccc3c(c2)C(=O)N(C)[C@H]2CC[C@H](CC(=O)Nc4ccc(C(C)C)cc4)O[C@@H]2CO3)c1 returned HIV Env fusion inactive, PglD inh inactive, F508del corr inactive and Casp6 inh inactive.
`CCOc1ccccc1NC(=O)c1cccc(NC(=O)c2cccnc2)c1` gave NSD2 HMT inh inactive.
For CO[C@@]12[C@H](COC(N)=O)C3=C(C(=O)C(C)=C(N)C3=O)N1C[C@@H]1N[C@@H]12 the results were ALR inh inactive, HIV Env fusion inactive, PglD inh inactive, F508del corr inactive and Casp6 inh inactive.
Screening C[C@@H]1CN([C@@H](C)CO)C(=O)Cc2cc(NC(=O)Cc3ccccc3)ccc2O[C@H]1CN(C)Cc1ccncc1 returned PglD inh inactive, F508del corr inactive and Casp6 inh inactive.
N#C[C@H]1[C@H](c2ccccc2-c2ccccc2)[C@@H](CO)N1C(=O)Cc1ccncc1 was read as F508del corr inactive and Casp6 inh inactive.
`NS(=O)(=O)c1ccc(S(=O)(=O)NCCc2ccccc2)cc1` gave ALR inh inactive, HIV Env fusion inactive, PglD inh inactive and NSD2 HMT inh inactive.
For COc1ccc(NC(=O)N(C)C[C@H]2OCCCC[C@@H](C)Oc3ccc(N(C)C)cc3C(=O)N([C@@H](C)CO)C[C@@H]2C)cc1 the results were HIV Env fusion inactive, PglD inh inactive, F508del corr inactive and Casp6 inh 52.
`CC(C)NC(=O)Nc1ccc2c(c1)C(=O)N([C@@H](C)CO)C[C@@H](C)[C@@H](CN(C)C(=O)Nc1ccc(C(F)(F)F)cc1)OCCCC[C@@H](C)O2` gave HIV Env fusion 79[16.7 µM], PglD inh inactive, F508del corr inactive and Casp6 inh inactive.
`Cc1csc(NC(=O)CSc2nc3ccccc3s2)n1` gave ALR inh 97, HIV Env fusion inactive, PglD inh inactive and NSD2 HMT inh inactive.
Cc1ccn2c(=S)[nH]nc2c1 was read as HIV Env fusion inactive, PglD inh inactive, F508del corr inactive, NSD2 HMT inh inactive and Casp6 inh 37.
`C[C@@H]1CN([C@H](C)CO)C(=O)c2cc(NC(=O)C3CCCCC3)ccc2O[C@@H](C)CCCCO[C@@H]1CN(C)C(=O)c1ccncc1` gave HIV Env fusion inactive and F508del corr inactive.
CCN(CC)c1ccc(NC(=O)COC(=O)CCC(=O)c2cccs2)cc1 was read as ALR inh 99, PglD inh inactive, F508del corr inactive, NSD2 HMT inh inactive and Casp6 inh inactive.
CCCC#Cc1cnc2c(c1)C(=O)N([C@H](C)CO)C[C@@H](C)[C@H](CN(C)C(=O)Nc1ccccc1OC)O2 was read as HIV Env fusion inactive, PglD inh inactive, F508del corr inactive and Casp6 inh inactive.
COc1ccc(NC(=O)C2(C)CCN2Cc2ccccc2OC(F)F)cc1OC (stereo unspecified) was read as HIV Env fusion 71, PglD inh inactive, F508del corr inactive, NSD2 HMT inh inactive and Casp6 inh inactive.
Screening CN1CCc2cc3c(c4c2[C@H]1[C@H](O)c1ccccc1-4)OCO3 returned ALR inh inactive, HIV Env fusion inactive, PglD inh inactive, F508del corr inactive and Casp6 inh 49.
For CNC[C@H]1OCCCC[C@H](C)Oc2ccc(NS(=O)(=O)c3ccccc3)cc2C(=O)N([C@@H](C)CO)C[C@@H]1C the results were HIV Env fusion inactive and F508del corr inactive.
For O=C(Cn1cc(C(=O)c2cccs2)c2ccccc21)NCc1ccc2c(c1)OCO2 the results were ALR inh inactive, HIV Env fusion 57, PglD inh inactive, F508del corr inactive and Casp6 inh inactive.
Screening Oc1cccc2cnccc12 returned ALR inh 99, HIV Env fusion inactive, PglD inh inactive, F508del corr inactive, NSD2 HMT inh inactive and Casp6 inh inactive.
CCOc1ccccc1/C=C(\C(=O)O)c1ccc(S(=O)(=O)N2CCCCC2)s1 was read as HIV Env fusion inactive, PglD inh inactive, F508del corr inactive, NSD2 HMT inh inactive and Casp6 inh 36.
`COc1ccc(-n2nnnc2-c2cccc(OC)c2)cc1` gave ALR inh inactive, HIV Env fusion 56 and PglD inh inactive.
For CC1(C)CC(=O)C(=Cc2cn(CCC#N)nc2-c2ccc(F)cc2)C(=O)C1 the results were ALR inh 95, HIV Env fusion inactive, PglD inh inactive, F508del corr inactive, NSD2 HMT inh inactive and Casp6 inh inactive.
Screening Cc1ccc(S(=O)(=O)NC[C@H]2CC[C@H]3[C@H](CN3Cc3cc(-c4ccccc4)on3)O2)cc1 returned F508del corr inactive and Casp6 inh inactive.
For COc1cc(/C=C2/NC(=O)N(c3cccc(Cl)c3)C2=O)ccc1O the results were ALR inh inactive, HIV Env fusion inactive, NSD2 HMT inh inactive and Casp6 inh inactive.
